Screening data from PubChem BioAssay.
An excerpt weighted towards active compounds, which were near 3.1% of everything screened.
TexasRed fluor = Total Fluorescence Counterscreen for Inhibitors of the Interaction of Thyroid Hormone Receptor and Steroid Receptor Coregulator 2; TRb/SRC2 Texas Red total fluorescence interference; Potency, µM (doses to about 106 µM); 280,000 compounds, 0.29% hits; AID 1479, 2009; active = well fitted curve in either direction with a large enough effect; inconclusive = small, poorly fitted or top-dose-only effect
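Human TRb ligand-binding domain at 0.6 uM with 20 nM Texas Red SRC2 peptide in Tris buffer containing 1 uM T3 and 5% DMSO, incubated with compound 5 h at ambient temperature. Total fluorescence (555/632 nm) calculated as parallel + 2 × perpendicular.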
Tau FP inhib = qHTS for Inhibitors of Tau Fibril Formation, Fluorescence Polarization | K18 P301L tau heparin fibrillization, Alexa594 FP, 6 h | 280,000 compounds, 0.39% hits | Microtubule-associated protein tau (Homo sapiens), P10636 | Potency, µM (top dose mostly 57.7 µM), usual class: inhibitors; note: nearly all actives have a fitted effect of over 55% in size
Target sequence (P10636 561-689 P618L limits assumed): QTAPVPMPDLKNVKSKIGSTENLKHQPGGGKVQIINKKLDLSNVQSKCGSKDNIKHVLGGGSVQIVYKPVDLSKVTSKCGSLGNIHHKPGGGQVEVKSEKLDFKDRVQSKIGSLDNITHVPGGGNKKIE
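FP of Alexa 594-tau after heparin (20 uM) induction. Substrate: human K18 P301L, 15 uM unlabeled, 0.24 uM labeled. Buffer 100 mM sodium acetate pH 7. 6 hr, 37 C.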
TRb-SRC2 inh = qHTS for Inhibitors of the Interaction of Thyroid Hormone Receptor and Steroid Receptor Coregulator 2. Thyroid hormone receptor beta (Homo sapiens), P10828. TRbeta-SRC2 peptide binding, fluorescence polarization; receptor liganded with 1 µM T3. Potency, µM (doses to about 106 µM), actives largely listed as inhibitors. 280,000 compounds, 0.065% hits. AID 1469, 2008; note: nearly all actives have a fitted effect of over 50% in size
Target sequence (P10828 whole entry, looked up): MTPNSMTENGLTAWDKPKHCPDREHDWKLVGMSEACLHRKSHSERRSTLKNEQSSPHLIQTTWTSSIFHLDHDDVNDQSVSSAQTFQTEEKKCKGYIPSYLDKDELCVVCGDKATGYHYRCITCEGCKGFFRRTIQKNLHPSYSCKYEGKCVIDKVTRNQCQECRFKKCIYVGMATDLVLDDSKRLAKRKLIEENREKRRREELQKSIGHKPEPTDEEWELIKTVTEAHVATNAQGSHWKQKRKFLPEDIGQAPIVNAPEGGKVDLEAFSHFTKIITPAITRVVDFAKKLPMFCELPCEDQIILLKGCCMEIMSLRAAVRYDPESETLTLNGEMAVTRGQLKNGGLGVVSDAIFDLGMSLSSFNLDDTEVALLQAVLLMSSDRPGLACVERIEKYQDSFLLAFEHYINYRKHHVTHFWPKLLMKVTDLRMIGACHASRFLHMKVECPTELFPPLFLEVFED
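Decrease in fluorescence polarization of 20 nM Texas Red SRC2 coactivator peptide flagged inhibition of its binding to 0.6 uM TRb LBD; 1 uM T3 included, incubation 5 hr, ex 555/em 632 nm.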
Tau fluor cs = Counterscreen qHTS for Inhibitors of Tau Fibril Formation, Fluorescence Polarization | tau K18 P301L Alexa594 fluorescence, heparin fibrillization | Potency, µM (top dose mostly 57.7 µM) | 280,000 compounds, 0.93% hits; note: nearly all actives have a fitted effect of over 55% in size
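Human K18 P301L tau (15 uM unlabeled plus 0.24 uM Alexa 594-labeled, final) in 100 mM sodium acetate pH 7 was mixed with compound and 20 uM heparin and incubated 6 hr at 37 C.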
Tau ThT inhib = qHTS for Inhibitors of Tau Fibril Formation, Thioflavin T Binding. recombinant tau K18 P301L (four-repeat tau fragment), heparin-induced fibrillization, ThT fluorescence. Potency, µM (highest dose often 57.4 µM), most hits filed as inhibitors. 270,000 compounds, 2.1% hits. AID 1460, 2008; note: nearly all actives have a fitted effect of over 55% in size
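Tau K18 P301L fragment (15 uM unlabeled plus 0.24 uM Alexa 594-labeled) in 100 mM sodium acetate pH 7 with compound, fibrillization induced by 20 uM heparin for 6 hr at 37 C. Thioflavin T (30 uM) added, fluorescence read after 1 hr (ex 450, em 510 nm).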
Each line names hits and unclear results; the compound was inactive in the other large screens; [ ] = remark or other dose. Unless noted, calls come from the whole dose curve; as a rule, active = well fitted curve in the direction sought with a large enough effect; inconclusive = small, poorly fitted or top-dose-only effect, or another doubt; inactive = no such curve, though single readings can be large; an effect the other way counts as inactive or inconclusive.

COC(=O)c1c(-c2cccs2)csc1NC(=O)c1cccc(Cl)c1	TexasRed fluor 1122µM[quencher], Tau FP inhib inconclusive, TRb-SRC2 inh inconclusive, Tau ThT inhib inconclusive
CCN(CC)c1ccc(NC(=O)c2sc3nc4c(cc3c2N)CN(C)CC4)cc1	Tau FP inhib inconclusive, Tau fluor cs inconclusive, Tau ThT inhib 1.3µM
CCC(C(=O)NCc1cc(OC)ccc1OC)n1nc(C)c2sc3ccccc3c2c1=O (stereo unspecified)	none
CCOc1cc(/C=C/c2ccc3cccc([N+](=O)[O-])c3n2)ccc1O	Tau fluor cs inconclusive, Tau ThT inhib 14.1µM
N#CC1=C(Nc2ccccc2Cl)SC(c2ccccc2O)NC1=O (stereo unspecified)	Tau FP inhib 31.6µM, Tau ThT inhib inconclusive
CCOc1ccc(C(=O)NCCSc2c(C)[nH]c3ccccc23)cc1OCC	Tau FP inhib inconclusive, Tau fluor cs 14.1µM[quencher], Tau ThT inhib inconclusive
CCC(C)S(=O)(=O)c1oc(-c2ccc(F)cc2)nc1S(=O)(=O)c1ccc(F)cc1 (stereo unspecified)	Tau ThT inhib inconclusive
CCCN(C(=O)Cn1cnc2onc(-c3ccc(F)cc3)c2c1=O)c1cccc(Cl)c1	TexasRed fluor 178µM[quencher]
C=CC(C1=CC(=O)C(OC)=CC1=O)c1ccc(O)cc1 (stereo unspecified)	Tau FP inhib inconclusive, Tau fluor cs inconclusive, Tau ThT inhib 31.6µM
O=C(O)c1ccc2nc(-c3ccccc3)c(-c3ccccc3)nc2c1	none
CCCN(CCC)S(=O)(=O)c1ccc(C(=O)Nc2cccc(-c3nc4ccccc4[nH]3)c2)cc1	Tau FP inhib 25µM, Tau fluor cs inconclusive
Cc1nc(Nc2ccc(Cl)cc2Cl)sc1C(=O)Nc1ccccc1	Tau fluor cs inconclusive, Tau ThT inhib inconclusive
Cc1[nH]c2ccc(C(=O)Nc3ccc(F)cc3)cc2c1C	Tau FP inhib inconclusive, Tau fluor cs 14.1µM[quencher], Tau ThT inhib 12.6µM
O=C(/C=C/c1ccccc1)Nc1cccc(S(=O)(=O)Nc2ccccc2F)c1	Tau FP inhib inconclusive, Tau fluor cs inconclusive, Tau ThT inhib inconclusive
COC(=O)c1c(NC(=O)CN2CCC3(O)CCCCC3C2c2ccccc2OC)sc(C)c1C (stereo unspecified)	none
Cc1ccc2sc(-c3ccc(N)cc3)nc2c1	Tau fluor cs inconclusive, Tau ThT inhib 4.5µM
CCOC(=O)/C=C/C(=O)Nc1ccccc1-c1ccccc1NC(=O)/C=C/C(=O)OCC	Tau FP inhib inconclusive, Tau ThT inhib 20µM
O=C(Nc1cccc(Cl)c1)Nc1sccc1-c1nc2ccccc2s1	Tau FP inhib inconclusive, Tau fluor cs 14.1µM[quencher], Tau ThT inhib inconclusive
O=C(COc1ccc(OCc2ccccc2)cc1)NN=C1CCCC1	Tau ThT inhib inconclusive
CCc1ccccc1NC(=O)Nc1ccc2snnc2c1	Tau FP inhib inconclusive, Tau fluor cs inconclusive
COc1ccc(NC(=O)c2oc3ccccc3c2NC(=O)c2cc(OC)c(OC)c(OC)c2)cc1	Tau fluor cs inconclusive
COc1ccc(NC(=O)c2nnn(Cc3nc(-c4cc(OC)c(OC)c(OC)c4)oc3C)c2C)cc1Cl	TexasRed fluor 0.0089µM[quencher]
Cc1ccc(NC(=O)N2CCC(n3c(C)nc4cccnc43)CC2)c(Cl)c1	none
COc1cc(-c2nc(-c3ccccc3)c(-c3cccs3)[nH]2)cc(OC)c1O	Tau fluor cs 14µM[quencher], Tau ThT inhib inconclusive
COc1ccc(CC(=O)Nc2ccc3nc(Nc4cccc(Cl)c4)cc(C)c3c2)cc1	Tau FP inhib inconclusive, Tau fluor cs 4.5µM[quencher], Tau ThT inhib inconclusive
COc1cc(/C=C(\C#N)c2nc3c(s2)CCCC3)ccc1O	Tau fluor cs 14.1µM[quencher], Tau ThT inhib 11.2µM
CCOc1cc(/C=C/c2ccc3cccc([N+](=O)[O-])c3n2)ccc1OCC(=O)N(C)C	Tau ThT inhib 7.08µM
Cc1[nH]n(-c2ccccc2)c(=O)c1N=Nc1ccc2c(c1)OCCO2	Tau fluor cs inconclusive, Tau ThT inhib 3.55µM
CCOc1ccc(C(=O)N2CCC(c3nnc(-c4ccccc4OC)o3)CC2)cc1	none
CCc1ccc(NS(=O)(=O)c2ccc3[nH]cc(C(=O)NC4CCCC4)c(=O)c3c2)cc1	Tau FP inhib 11.2µM, Tau fluor cs inconclusive
CCOC(=O)c1c(C)[nH]c(C)c1S(=O)(=O)N1CCC(C(=O)NCc2ccc(N(C)C)cc2)CC1	Tau ThT inhib inconclusive
Cc1cccc(NC2=C(C#N)C(=O)NC3(CCCC3)S2)c1	Tau FP inhib inconclusive, Tau ThT inhib inconclusive
CC(C)c1ccc(CNc2nc(-c3ccco3)nn2C(=O)c2ccc([N+](=O)[O-])cc2)cc1	Tau fluor cs 16µM[quencher], Tau ThT inhib inconclusive
N#CCCCN1C(=O)C(O)(CC(=O)c2ccc3c(c2)OCCO3)c2ccccc21 (stereo unspecified)	Tau ThT inhib inconclusive
Oc1ccc2ccccc2c1C=NC12CN3CCN(CN(C3)C1)C2	Tau FP inhib inconclusive, TRb-SRC2 inh inconclusive, Tau fluor cs inconclusive, Tau ThT inhib 20µM
COc1ccc([N+](=O)[O-])cc1NC(=O)Cc1ccccc1Cl	none
COc1cc(C(=O)Nc2ccc(N(C)C)cc2)cc(OC)c1OC	Tau ThT inhib 16µM
CC(=O)NN1C(=O)/C(=C\c2ccc(Br)o2)SC1=S	Tau ThT inhib 25µM
O=C(c1ccccc1)c1ccc2nc(Nc3cc(Cl)ccc3O)c3nncn3c2c1	Tau FP inhib inconclusive, Tau fluor cs 17.8µM[quencher]
Cc1ccc(C2c3[nH]c4ccccc4c3CCN2C(=O)CSc2ccccc2)cc1 (stereo unspecified)	none
CCOc1ccc(NC(=O)c2cc(S(=O)(=O)N3CCC(C)CC3)cn2C)cc1	none
CS(=O)(=O)Nc1cccc(-c2nccc(-n3ccnc3)n2)c1	none
O=C(Nc1cccc(-c2nc3ccccc3s2)c1)c1cccs1	Tau FP inhib 22.4µM, Tau fluor cs inconclusive, Tau ThT inhib inconclusive
O=C(Nc1ccc(OCC(F)(F)C(F)F)c(C(F)(F)F)c1)c1ccccc1O	Tau FP inhib 25.1µM, Tau fluor cs inconclusive, Tau ThT inhib inconclusive
O=C(CSc1nc2c([nH]c3ccccc32)c(=O)n1-c1ccccc1)NCc1ccc(F)cc1	none
Nc1c(C(=O)Nc2ccccc2F)sc2nc(-c3ccco3)ccc12	Tau fluor cs inconclusive, Tau ThT inhib inconclusive
COCCCNC(=O)c1ccc2c(=O)n(CC3CCCO3)c(=S)[nH]c2c1 (stereo unspecified)	none
COCc1oc2ccc(NS(=O)(=O)c3ccc(C)cc3)cc2c1C(=O)OC	Tau fluor cs inconclusive
Cc1nc(N)sc1-c1csc(Nc2ncccn2)n1	TexasRed fluor inconclusive, Tau ThT inhib 4µM
CC(C)NC(=O)c1sc2nc3c(c(-c4cccs4)c2c1N)CN(C)CC3	Tau ThT inhib inconclusive
Cc1cccc(OCC(=O)Nc2nc3ccc([N+](=O)[O-])cc3s2)c1	Tau fluor cs inconclusive, Tau ThT inhib 2µM
